From PubChem BioAssay AID2284100 (EPA ToxCast)
Active and inactive are the calls of the source. How the source made its calls: active means hit-call score of the fitted dose curve at least 0.9, where 1 is the maximum; inactive means score below 0.9.

molecular target: human KDR (VEGFR2) Receptor Tyrosine Kinase, KDR (gene 3791) (UniProt P35968); assay: ERF_FR_ENZ_hKDR: Eurofins (ERF) Enzymatic Radiometric [Km ATP] KinaseProfiler LeadHunter Assay for human KDR (VEGFR2) Receptor Tyrosine Kinase
Procedure: ERF_FR_ENZ_hKDR is a biochemical, single-readout assay that uses extracted gene-proteins in a cell-free assay. Measurements were taken 1 hour after chemical dosing in a 96-well plate. See KDR (VEGFR2) Human RTK Kinase Enzymatic LANCE Assay [Km ATP], Cerep.ERF_FR_ENZ_hKDR is an assay component calculated from the ERF_FR_ENZ_hKDR assay. It is designed to measure enzyme activity using a type of enzyme reporter as detected by fluorescence intensity with LANCE technology.Data from the assay component ERF_FR_ENZ_hKDR was analyzed at the assay endpoint, ERF_FR_ENZ_hKDR, in the positive analysis fitting direction relative to DMSO as the negative control and baseline of activity. Using a type of enzyme reporter, loss-of-signal activity can be used to understand changes in enzymatic activity as they relate to gene KDR. To generalize the intended target to other relatable targets, this assay endpoint is annotated to the kinase intended target family, where the subfamily is receptor tyrosine kinase.
KDR (h) is incubated with 8 mM MOPS pH 7.0, 0.2 mM EDTA, 0.33 mg/mL myelin basic protein, 10 mM MgAcetate and [gamma-33P]-ATP (specific activity and concentration as required). The reaction is initiated by the addition of the Mg/ATP mix. After incubation for 40 minutes at room temperature, the reaction is stopped by the addition of phosphoric acid to a concentration of 0.5%. […]

Chain of human KDR (VEGFR2) Receptor Tyrosine Kinase, KDR (gene 3791) (P35968 whole entry, looked up): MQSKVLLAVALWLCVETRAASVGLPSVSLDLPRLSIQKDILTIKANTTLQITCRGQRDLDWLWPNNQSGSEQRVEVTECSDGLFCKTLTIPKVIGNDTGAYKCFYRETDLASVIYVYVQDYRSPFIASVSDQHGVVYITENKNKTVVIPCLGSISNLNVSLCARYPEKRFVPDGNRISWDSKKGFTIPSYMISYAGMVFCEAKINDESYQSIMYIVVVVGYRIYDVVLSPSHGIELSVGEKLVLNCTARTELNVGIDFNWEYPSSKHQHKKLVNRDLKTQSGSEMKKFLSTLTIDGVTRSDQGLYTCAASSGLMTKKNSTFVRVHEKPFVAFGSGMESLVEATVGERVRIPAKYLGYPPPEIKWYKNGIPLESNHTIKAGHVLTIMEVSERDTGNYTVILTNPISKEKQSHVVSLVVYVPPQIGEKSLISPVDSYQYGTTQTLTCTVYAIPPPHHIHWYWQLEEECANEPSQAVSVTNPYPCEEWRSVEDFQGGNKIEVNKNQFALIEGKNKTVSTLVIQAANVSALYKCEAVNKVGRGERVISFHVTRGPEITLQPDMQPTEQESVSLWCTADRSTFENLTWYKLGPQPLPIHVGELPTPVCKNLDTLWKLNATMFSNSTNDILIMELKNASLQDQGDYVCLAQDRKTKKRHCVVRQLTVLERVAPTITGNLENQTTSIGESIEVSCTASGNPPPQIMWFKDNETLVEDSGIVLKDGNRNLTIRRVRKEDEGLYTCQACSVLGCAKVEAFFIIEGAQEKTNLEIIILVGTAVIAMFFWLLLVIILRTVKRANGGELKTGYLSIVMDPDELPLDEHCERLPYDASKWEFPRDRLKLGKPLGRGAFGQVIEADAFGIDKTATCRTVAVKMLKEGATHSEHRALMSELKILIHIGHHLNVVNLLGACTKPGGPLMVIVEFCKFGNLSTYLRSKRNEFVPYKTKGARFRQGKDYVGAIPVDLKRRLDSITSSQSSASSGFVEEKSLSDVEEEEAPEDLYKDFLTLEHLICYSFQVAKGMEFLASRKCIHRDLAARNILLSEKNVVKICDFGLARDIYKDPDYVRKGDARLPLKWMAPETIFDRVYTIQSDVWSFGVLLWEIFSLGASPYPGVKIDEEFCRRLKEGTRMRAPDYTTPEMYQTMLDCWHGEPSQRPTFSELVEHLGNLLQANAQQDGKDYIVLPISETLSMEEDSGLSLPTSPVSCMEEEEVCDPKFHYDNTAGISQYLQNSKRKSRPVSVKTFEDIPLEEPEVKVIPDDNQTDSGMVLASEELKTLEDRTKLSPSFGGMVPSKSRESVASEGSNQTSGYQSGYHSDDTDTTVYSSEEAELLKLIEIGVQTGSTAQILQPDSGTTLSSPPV

| SMILES | AC50 |
| --- | --- |
| O=C(/C=C/c1ccc(O)cc1)CC(=O)/C=C/c1ccc(O)cc1 | 2390 nM (active) |
